# Records with an inconclusive call do not appear. A structure can be active in one record and inactive in another. Active and inactive are the calls of the source. Rule for the calls: active = hit-call score of the fitted dose curve at least 0.9, where 1 is the maximum; inconclusive = response in the unintended direction; inactive = score below 0.9.
# How the values were obtained:
# [1] = biological target: Estrogen receptor (Homo sapiens) (UniProt P03372); assay: OT_ER_ERaERa_1440: Odyssey Thera (OT) 24-hour HEK293T Protein-Complementation Assay for Estrogen Receptor-alpha/-alpha Homodimer (AID 2283349);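 note: hits raise fluorescence above DMSO for agonists and antagonists alike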
# Method in brief: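 Readout is the rise in mean fluorescence from reporter fragment complementation when ERα LBD (aa 310-547) units dimerize in HEK293T cells. Measured 24 h after dosing and analysed as increase over DMSO control.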
# [2] = biological target: Estrogen receptor (Homo sapiens) (UniProt P03372); assay: OT_ER_ERaERa_0480: Odyssey Thera (OT) 8-hour HEK293T Protein-Complementation Assay for Estrogen Receptor-alpha/-alpha Homodimer (AID 2283351);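 note: rise in fluorescence from reassembled reporter fragments on ERα LBD homodimer in nucleus or whole cell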
# Method in brief: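 HEK293T, stable ERα LBD (aa 310-547) PCA homodimer; 8 h compound exposure; fluorescence intensity, laser scanning cytometer; positive fitting direction, DMSO baseline.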
# [3] = biological target: T1, Estrogen receptor (Homo sapiens) + Estrogen receptor beta (Homo sapiens) (UniProt P03372+Q92731); assay: OT_ER_ERaERb_0480: Odyssey Thera (OT) 8-hour HEK293T Protein-Complementation Assay for Estrogen Receptor-alpha/-beta Heterodimer (AID 2283352)
# Method in brief: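 Fluorescence increase from reconstituted reporter fragments, quantified by laser scanning cytometer, reflects ER-alpha/ER-beta heterodimer formation in human HEK293T cells. Exposure 8 h; positive-direction fitting against DMSO vehicle.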
# [4] = biological target: T1, Estrogen receptor (Homo sapiens) + Estrogen receptor beta (Homo sapiens); assay: OT_ER_ERaERb_1440: Odyssey Thera (OT) 24-hour HEK293T Protein-Complementation Assay for Estrogen Receptor-alpha/-beta Homodimer (AID 2283356);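 note: heteromer of ER alpha and ER beta binding domains; hits raise reporter fluorescence and both agonists and antagonists give an increase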
# Method in brief: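 Fragment complementation between ER alpha (310-547) and ER beta (263-489) ligand-binding domains in HEK293T cells; signal read 24 h post-dosing by laser scanning cytometer. Gain of fluorescence relative to DMSO fitted.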
# [5] = biological target: Estrogen receptor beta (Homo sapiens) (UniProt Q92731); assay: OT_ER_ERbERb_0480: Odyssey Thera (OT) 8-hour HEK293T Protein-Complementation Assay for Estrogen Receptor-beta/-beta Homodimer (AID 2283357);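 note: active means signal gain over DMSO baseline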
# Method in brief: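 Readout: increase in mean fluorescence intensity (nucleus for agonists; nucleus plus cytoplasm for antagonists) relative to DMSO, from a reporter-fragment complementation of human ER-beta LBD homodimer in HEK293T cells dosed 8 hours.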
# [6] = biological target: Androgen Receptor/SRC-1 Co-activator, AR (gene 367) (UniProt P10275); assay: OT_AR_ARSRC1_0480: Odyssey Thera (OT) 8-hour HEK293T Protein-Complementation Assay for Androgen Receptor/SRC-1 Co-activator (AID 2283354);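 note: hits raise the complementation signal above DMSO so AC50 marks enhancers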
# Method in brief: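 HEK293T cells stably expressing AR and SRC-1 fused to split Venus YFP fragments via (Gly4Ser)2 linkers were read 8 h after compound dosing. Complementation was imaged at 488 and 635nm, and nuclear/cytoplasmic fluorescence ratio (488nm) was taken over ≥400 cells; gain-of-signal versus DMSO.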
# [7] = biological target: Retinoic acid receptor alpha (Homo sapiens) (UniProt P10276); assay: NVS_NR_hRAR_Antagonist: NovaScreen (NVS) Nuclear Receptor Binding Assay for human Retinoic Acid Alpha Receptor Antagonism (RAR) (AID 2283358)
# Method in brief: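 Cell-free TR-FRET binding assay on extracted receptor protein, run in antagonist mode; signal read 2 hours after chemical dosing. Loss of signal was fitted relative to DMSO baseline. Screened at 25 uM in duplicate, actives followed up in concentration series.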
# [8] = tested on: guinea pig Dopamine Transporter (DAT), gene 100714898; assay: NVS_TR_gDAT: NovaScreen (NVS) Transporter Assay for guinea pig Dopamine Transporter (DAT) (AID 2283369);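 note: active compounds lower bound radioligand signal relative to DMSO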
# Method in brief: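 Radioligand displacement on membranes from guinea pig striatum, 2 h exposure, bound label counted by filtration and scintillation. Tested at 25 uM in duplicate, then actives in concentration series to 50 uM; DMSO as negative control.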
# [9] = biological target: Peroxisome proliferator-activated receptor gamma (Homo sapiens) (UniProt P37231); assay: NVS_NR_hPPARg: NovaScreen (NVS) Nuclear Receptor Binding Assay for human Peroxisome Proliferator-activated Receptor gamma (PPARg) (AID 2283370)
# Method in brief: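 Fluorescence polarization readout of ligand binding to extracted human PPARg, measured at 2 h. Duplicate single-point screen at 25 uM, then concentration-series retesting; activity defined as signal loss versus DMSO.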
# [10] = biological target: PGR (gene 5241) (UniProt P06401); assay: NVS_NR_hPR: NovaScreen (NVS) Nuclear Receptor Binding Assay for human Progestron Receptor (PR) (AID 2283360);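 note: active means loss of bound radioligand signal versus DMSO baseline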
# Method in brief: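 T47D-derived receptor preparation, cell-free, with tritiated or iodinated radioligand displacement measured by scintillation 18 h post-dosing. Single 25 uM duplicate screen, then concentration series; signal loss relative to DMSO.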
# [11] = biological target: Nuclear receptor subfamily 1 group I member 2 (Homo sapiens) (UniProt O75469); assay: NVS_NR_hPXR: NovaScreen (NVS) Nuclear Receptor Binding Assay for human Pregnane X Receptor (PXR) (AID 2283365);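 note: a drop in FRET signal versus DMSO baseline means the compound binds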
# Method in brief: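 Human PXR binding measured by TR-FRET in a cell-free format, 2 h exposure. Single-concentration duplicates at 25 uM preceded concentration-response retests of actives; endpoint fitted positively relative to DMSO, loss of signal indicating binding.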
# [12] = biological target: human Thyroid Receptor Alpha (TRa), THRA (gene 7067) (UniProt P10827); assay: NVS_NR_hTRa_Antagonist: NovaScreen (NVS) Nuclear Receptor Binding Assay for human Thyroid Receptor Alpha Antagonism (TRa) (AID 2283362);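 note: activity is loss of signal relative to DMSO baseline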
# Method in brief: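 Actives from a duplicate 25 uM single-point screen were retested in concentration series. The cell-free antagonist-format binding assay was read by AlphaLISA chemiluminescence at 1 h, scored as signal loss relative to DMSO.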
# [13] = biological target: guinea pig Sigma Receptor, Non-selective Binding, SIGMAR1 (gene 100135589) (UniProt Q60492); assay: NVS_OR_gSIGMA_NonSelective: NovaScreen (NVS) Nuclear Receptor Binding Assay for guinea pig Sigma Receptor, Non-selective Binding (AID 2283367)
# Method in brief: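 Guinea pig brain membranes, cell-free radioligand binding; read 1 h after dosing by filter-based scintillation counting. Loss of signal vs DMSO baseline taken as displacement. Primary screen single concentration 25 uM in duplicate; actives retested in concentration series.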
# [14] = biological target: Glucocorticoid receptor (Homo sapiens) (UniProt P04150); assay: NVS_NR_hGR: NovaScreen (NVS) Nuclear Receptor Binding Assay for human Glucocorticoid Receptor (GR) (AID 2283363);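 for AC50: activity is loss of specific radioligand binding signal relative to DMSO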
# Method in brief: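 Cell-free radioligand binding with extracted receptor protein, read by filter-based scintillation counting 16 hours after dosing. Loss of specific signal versus DMSO baseline was scored. Primary screen ran in duplicate at 25 uM; actives were followed up in concentration series.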
# [15] = biological target: human Peroxisome Proliferator-activated Receptor alpha (PPARa), PPARA (gene 5465) (UniProt Q07869); assay: NVS_NR_hPPARa: NovaScreen (NVS) Nuclear Receptor Binding Assay for human Peroxisome Proliferator-activated Receptor alpha (PPARa) (AID 2283359);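 note: activity means loss of TR-FRET signal versus DMSO baseline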
# Method in brief: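 Cell-free binding assay with extracted human protein, read by TR-FRET 1 h after chemical dosing. Loss of signal relative to DMSO baseline indicates binding. Primary screen used duplicate single concentration (25 uM); actives followed up in concentration series.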
# Sequence of guinea pig Sigma Receptor, Non-selective Binding, SIGMAR1 (gene 100135589) (Q60492 whole entry, looked up): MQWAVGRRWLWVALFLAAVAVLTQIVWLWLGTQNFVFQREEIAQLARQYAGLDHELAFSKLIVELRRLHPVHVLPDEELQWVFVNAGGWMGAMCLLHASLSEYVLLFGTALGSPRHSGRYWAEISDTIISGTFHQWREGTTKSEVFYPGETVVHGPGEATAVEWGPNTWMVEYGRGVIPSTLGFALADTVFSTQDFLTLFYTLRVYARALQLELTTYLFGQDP
# Sequence of Retinoic acid receptor alpha (Homo sapiens) (P10276 whole entry, looked up): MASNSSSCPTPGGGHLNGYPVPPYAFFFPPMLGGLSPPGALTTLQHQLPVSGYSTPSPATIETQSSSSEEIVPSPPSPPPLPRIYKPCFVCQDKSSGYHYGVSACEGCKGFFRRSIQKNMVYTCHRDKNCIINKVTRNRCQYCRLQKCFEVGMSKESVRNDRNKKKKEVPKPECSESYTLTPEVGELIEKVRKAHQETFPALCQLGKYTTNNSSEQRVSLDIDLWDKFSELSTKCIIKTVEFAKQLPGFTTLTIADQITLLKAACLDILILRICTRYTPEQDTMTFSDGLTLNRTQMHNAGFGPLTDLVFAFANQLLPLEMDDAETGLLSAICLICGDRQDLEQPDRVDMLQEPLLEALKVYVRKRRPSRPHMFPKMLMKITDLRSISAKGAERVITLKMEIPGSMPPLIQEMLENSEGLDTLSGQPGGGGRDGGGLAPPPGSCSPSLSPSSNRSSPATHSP
# Sequence of Estrogen receptor beta (Homo sapiens) (Q92731 whole entry, looked up, the tested form may be a part): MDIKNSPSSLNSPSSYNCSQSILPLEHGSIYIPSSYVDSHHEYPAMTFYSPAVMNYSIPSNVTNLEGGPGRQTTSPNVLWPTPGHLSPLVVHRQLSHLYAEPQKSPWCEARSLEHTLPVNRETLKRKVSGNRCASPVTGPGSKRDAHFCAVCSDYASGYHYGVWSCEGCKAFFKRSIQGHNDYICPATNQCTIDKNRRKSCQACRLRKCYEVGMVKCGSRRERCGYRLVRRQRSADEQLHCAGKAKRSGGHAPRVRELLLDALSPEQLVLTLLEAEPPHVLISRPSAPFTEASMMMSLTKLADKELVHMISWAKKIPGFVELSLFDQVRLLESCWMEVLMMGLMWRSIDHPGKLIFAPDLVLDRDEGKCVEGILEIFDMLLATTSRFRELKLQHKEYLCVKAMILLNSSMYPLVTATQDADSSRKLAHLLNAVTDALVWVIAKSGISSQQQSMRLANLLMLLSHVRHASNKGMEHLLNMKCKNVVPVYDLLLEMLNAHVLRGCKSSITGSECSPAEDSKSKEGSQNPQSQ
# T1 sequence (P03372 whole entry, looked up, the tested form may be a part): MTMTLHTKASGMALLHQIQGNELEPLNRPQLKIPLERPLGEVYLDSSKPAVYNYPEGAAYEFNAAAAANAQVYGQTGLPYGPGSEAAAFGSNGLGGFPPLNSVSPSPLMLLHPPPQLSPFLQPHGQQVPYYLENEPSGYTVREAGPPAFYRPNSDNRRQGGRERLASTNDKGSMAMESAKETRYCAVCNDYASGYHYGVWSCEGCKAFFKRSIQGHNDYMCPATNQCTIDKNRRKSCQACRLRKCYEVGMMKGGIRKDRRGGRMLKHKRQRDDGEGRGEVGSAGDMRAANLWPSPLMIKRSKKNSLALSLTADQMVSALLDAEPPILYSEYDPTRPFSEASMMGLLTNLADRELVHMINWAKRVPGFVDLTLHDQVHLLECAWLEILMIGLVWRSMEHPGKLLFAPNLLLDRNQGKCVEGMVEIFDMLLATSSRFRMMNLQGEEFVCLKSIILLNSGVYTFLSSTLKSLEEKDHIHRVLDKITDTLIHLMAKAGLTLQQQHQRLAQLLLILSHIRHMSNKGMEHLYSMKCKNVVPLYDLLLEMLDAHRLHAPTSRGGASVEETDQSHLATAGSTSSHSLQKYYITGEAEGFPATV
# T1 sequence (Q92731 whole entry, looked up, the tested form may be a part): as the sequence (Q92731 whole entry, looked up, the tested form may be a part) above
# Sequence of Estrogen receptor (Homo sapiens) (P03372 whole entry, looked up, the tested form may be a part): as the sequence (P03372 whole entry, looked up, the tested form may be a part) above
# Sequence of Nuclear receptor subfamily 1 group I member 2 (Homo sapiens) (O75469 whole entry, looked up): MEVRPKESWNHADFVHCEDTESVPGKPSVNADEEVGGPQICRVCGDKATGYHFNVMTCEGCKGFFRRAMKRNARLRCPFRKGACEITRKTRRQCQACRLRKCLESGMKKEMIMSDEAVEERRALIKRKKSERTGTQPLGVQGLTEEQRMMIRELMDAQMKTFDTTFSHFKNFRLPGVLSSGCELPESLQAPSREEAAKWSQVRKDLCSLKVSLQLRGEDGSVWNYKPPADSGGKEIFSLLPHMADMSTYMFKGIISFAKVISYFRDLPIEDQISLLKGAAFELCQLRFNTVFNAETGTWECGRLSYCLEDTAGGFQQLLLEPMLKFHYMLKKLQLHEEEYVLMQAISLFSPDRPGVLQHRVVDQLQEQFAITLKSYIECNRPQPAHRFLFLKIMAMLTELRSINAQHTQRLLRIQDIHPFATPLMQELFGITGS
# Sequence of Peroxisome proliferator-activated receptor gamma (Homo sapiens) (P37231 whole entry, looked up): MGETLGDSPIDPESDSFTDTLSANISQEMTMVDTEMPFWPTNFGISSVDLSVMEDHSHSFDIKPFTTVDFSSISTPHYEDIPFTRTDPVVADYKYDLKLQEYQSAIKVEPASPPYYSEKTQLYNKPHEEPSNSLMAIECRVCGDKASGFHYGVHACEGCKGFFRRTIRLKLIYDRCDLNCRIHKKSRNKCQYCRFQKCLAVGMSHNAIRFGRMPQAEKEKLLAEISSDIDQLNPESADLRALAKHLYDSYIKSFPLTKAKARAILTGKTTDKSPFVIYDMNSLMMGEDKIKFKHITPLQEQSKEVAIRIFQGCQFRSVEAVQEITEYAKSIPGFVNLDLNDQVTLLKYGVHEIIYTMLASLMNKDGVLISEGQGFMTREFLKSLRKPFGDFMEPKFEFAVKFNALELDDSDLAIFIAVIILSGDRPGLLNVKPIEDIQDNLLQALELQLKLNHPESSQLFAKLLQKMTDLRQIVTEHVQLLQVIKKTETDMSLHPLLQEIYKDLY
# Sequence of human Thyroid Receptor Alpha (TRa), THRA (gene 7067) (P10827 whole entry, looked up): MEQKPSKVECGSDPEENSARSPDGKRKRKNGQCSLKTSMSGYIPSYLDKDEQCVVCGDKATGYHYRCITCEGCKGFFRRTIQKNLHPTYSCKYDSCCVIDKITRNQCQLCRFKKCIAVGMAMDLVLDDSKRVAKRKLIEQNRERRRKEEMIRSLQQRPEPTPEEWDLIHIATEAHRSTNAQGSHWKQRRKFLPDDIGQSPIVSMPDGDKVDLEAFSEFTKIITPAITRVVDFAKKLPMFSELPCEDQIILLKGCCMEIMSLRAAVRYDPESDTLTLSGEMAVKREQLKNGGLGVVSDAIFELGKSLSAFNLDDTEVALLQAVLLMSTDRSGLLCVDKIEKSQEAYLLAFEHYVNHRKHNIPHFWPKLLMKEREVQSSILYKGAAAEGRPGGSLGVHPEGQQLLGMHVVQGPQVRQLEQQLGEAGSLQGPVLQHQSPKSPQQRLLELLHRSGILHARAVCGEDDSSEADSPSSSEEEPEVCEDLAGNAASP
# Sequence of Glucocorticoid receptor (Homo sapiens) (P04150 whole entry, looked up): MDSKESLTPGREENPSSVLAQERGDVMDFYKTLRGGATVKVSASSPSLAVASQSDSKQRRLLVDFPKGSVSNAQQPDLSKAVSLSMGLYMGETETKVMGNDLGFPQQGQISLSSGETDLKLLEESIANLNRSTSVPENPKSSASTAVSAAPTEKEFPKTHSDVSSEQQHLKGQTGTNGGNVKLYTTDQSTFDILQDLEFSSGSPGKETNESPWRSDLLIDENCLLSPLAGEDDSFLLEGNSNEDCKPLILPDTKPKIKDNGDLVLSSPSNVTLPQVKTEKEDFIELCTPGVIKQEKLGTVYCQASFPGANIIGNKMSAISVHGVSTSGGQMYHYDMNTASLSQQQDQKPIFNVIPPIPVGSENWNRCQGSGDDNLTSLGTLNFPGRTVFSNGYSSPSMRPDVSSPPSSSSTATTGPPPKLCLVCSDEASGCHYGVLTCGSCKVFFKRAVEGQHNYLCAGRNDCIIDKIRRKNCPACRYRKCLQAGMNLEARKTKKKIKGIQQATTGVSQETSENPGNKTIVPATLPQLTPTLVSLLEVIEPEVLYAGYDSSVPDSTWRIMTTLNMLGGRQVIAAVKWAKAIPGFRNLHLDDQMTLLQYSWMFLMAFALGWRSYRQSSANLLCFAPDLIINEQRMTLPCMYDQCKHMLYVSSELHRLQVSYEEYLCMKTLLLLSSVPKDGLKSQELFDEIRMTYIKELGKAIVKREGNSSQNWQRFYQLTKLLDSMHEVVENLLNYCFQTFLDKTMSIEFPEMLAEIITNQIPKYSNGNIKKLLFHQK
# Sequence of human Peroxisome Proliferator-activated Receptor alpha (PPARa), PPARA (gene 5465) (Q07869 whole entry, looked up): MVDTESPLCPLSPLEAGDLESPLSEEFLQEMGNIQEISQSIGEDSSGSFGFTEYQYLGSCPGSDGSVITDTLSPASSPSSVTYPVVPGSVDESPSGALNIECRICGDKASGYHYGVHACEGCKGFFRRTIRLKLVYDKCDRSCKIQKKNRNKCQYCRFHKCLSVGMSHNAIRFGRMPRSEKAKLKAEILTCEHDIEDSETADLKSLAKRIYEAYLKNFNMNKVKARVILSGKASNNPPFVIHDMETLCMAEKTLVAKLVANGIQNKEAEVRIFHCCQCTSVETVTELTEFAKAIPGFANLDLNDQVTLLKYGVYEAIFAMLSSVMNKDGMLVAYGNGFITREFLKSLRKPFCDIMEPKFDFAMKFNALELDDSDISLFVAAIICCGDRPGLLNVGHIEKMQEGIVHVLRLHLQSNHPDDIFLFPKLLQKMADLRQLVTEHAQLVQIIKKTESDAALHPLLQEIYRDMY
compound,measurement,setting,value
CSc1nc(NC(C)C)nc(NC(C)C)n1,outcome,[1],inactive
same,outcome,[2],inactive
same,outcome,[3],inactive
same,outcome,[4],inactive
same,outcome,[5],inactive
Nc1c(Cl)cc([N+](=O)[O-])cc1Cl,outcome,[1],inactive
same,outcome,[2],inactive
same,outcome,[3],inactive
same,outcome,[6],inactive
same,outcome,[4],inactive
same,outcome,[5],inactive
same,outcome,[7],inactive
same,outcome,[8],inactive
same,outcome,[9],inactive
CC[C@H](C)[C@H]1O[C@]2(C=C[C@@H]1C)C[C@@H]1C[C@@H](C/C=C(\C)[C@@H](O[C@H]3C[C@H](OC)[C@@H](O[C@H]4C[C@H](OC)[C@@H](NC)[C@H](C)O4)[C@H](C)O3)[C@@H](C)/C=C/C=C3\CO[C@@H]4[C@H](O)C(C)=C[C@@H](C(=O)O1)[C@]34O)O2,outcome,[1],inactive
same,outcome,[2],inactive
same,outcome,[10],inactive
same,AC50,[11],6.81 µM (active)
S=C1NCCN1,outcome,[7],inactive
same,outcome,[12],inactive
same,outcome,[13],inactive
C#CC(C)(C)NC(=O)c1cc(Cl)cc(Cl)c1,outcome,[7],inactive
same,outcome,[14],inactive
same,AC50,[13],1.94 µM (active)
CN(C)[C@@H]1C(=O)C(C(N)=O)=C(O)[C@@]2(O)C(=O)C3=C(O)c4c(O)cccc4[C@@](C)(O)[C@H]3[C@H](O)[C@@H]12,AC50,[15],14.1 µM (active)
same,outcome,[12],inactive
same,AC50,[11],2.08 µM (active)
same,outcome,[11],inactive
same,AC50,[9],20.2 µM (active)
same,outcome,[9],inactive
CCOP(=S)(OCC)Oc1cc(C)nc(C(C)C)n1,outcome,[10],inactive
same,outcome,[14],inactive
Nc1nc(N)nc(NC2CC2)n1,outcome,[5],inactive
CC(=NC#N)N(C)Cc1ccc(Cl)nc1,outcome,[5],inactive
same,outcome,[9],inactive
CCOP(=S)(OCC)OC(Cl)C(Cl)(Cl)Cl (stereo not drawn),AC50,[5],38.6 µM (active)
same,outcome,[9],inactive
CC(C)[C@H](C(=O)O[C@H](C#N)c1cccc(Oc2ccccc2)c1)c1ccc(Cl)cc1,outcome,[5],inactive
same,outcome,[9],inactive
FC(F)C(F)(F)OCC(Cn1cncn1)c1ccc(Cl)cc1Cl (stereo not drawn),outcome,[5],inactive
same,AC50,[14],8.87 µM (active)
same,AC50,[13],16.5 µM (active)
C#CCC1=C(C)C(OC(=O)C2C(C=C(C)C)C2(C)C)CC1=O (stereo not drawn),outcome,[5],inactive
same,AC50,[8],9.21 µM (active)
CCNc1nc(Cl)nc(NC(C)(C)C#N)n1,outcome,[5],inactive
COP(=O)(NC(C)=O)SC (stereo not drawn),outcome,[5],inactive
same,AC50,[14],1.66 µM (active)
same,outcome,[9],inactive
CC(C)N(C(=O)SCC(Cl)=C(Cl)Cl)C(C)C,outcome,[5],inactive
same,outcome,[7],inactive
same,outcome,[12],inactive
same,outcome,[14],inactive
same,outcome,[11],inactive
